{"source": "PubChem BioAssay AID1241", "about": "(SRMLSC, 2008)", "note": "The campaign covered roughly 1,200 compounds. About 840 (70%) were called active. So high a share suggests a set chosen from earlier hits. The list is a sample of the results. Entries with a potency or affinity are not part of this list. A number with no mark means an inactive call. The rule behind the calls is not given here."}
{"experiment": "compounds inducing NF-kB luciferase expression – cell-based, SH-SY5Y, dose response (AID 1241)", "conditions": "SH-SY5Y NF-kB promoter luciferase reporter; series mostly up to 30 µM; fold induction over control: at the top concentration"}
{"smiles": "Oc1ccc2c(c1)oc1cc(O)ccc12", "fold induction over control": 6.53}
{"smiles": "CN=c1scc(C)n1/N=C/c1cc(Br)c(O)c(Br)c1", "fold induction over control": 1.35}
{"smiles": "O=C(OCC(F)(F)F)c1cccc(COc2ccc3ccccc3c2)c1", "fold induction over control": 12.3}
{"smiles": "COc1ccc(C(=O)OCCc2ccc(O)cc2)cc1", "fold induction over control": 13.5}
{"smiles": "COc1ccc(OCc2cccc(C(=O)Nn3cc([N+](=O)[O-])cn3)c2)cc1", "fold induction over control": 7.14}
{"smiles": "O=C(COC(=O)C1CCCCC1)Nc1ccc([N+](=O)[O-])cc1", "fold induction over control": 1.09}
{"smiles": "Cc1cccn2cc(-c3ccc(Cl)cc3)nc12", "fold induction over control": 11.2}
{"smiles": "Cc1ccc(Nc2n[nH]c(C)c2[N+](=O)[O-])c(C)c1", "fold induction over control": 2.95}
{"smiles": "CC(=O)c1cc(NC(=O)c2ccccc2)c(=O)oc1C", "fold induction over control": 1.02}
{"smiles": "CCOC(=O)c1sc(NC(=O)c2ccccc2OC)nc1C", "fold induction over control": 2.62}
{"smiles": "Cc1ccn2cc(CSc3ccccc3)nc2c1", "fold induction over control": 11.4}
{"smiles": "CCSc1nnc(NC(=O)c2ccc(C)cc2)s1", "fold induction over control": 9.12}
{"smiles": "Cc1ccc(-c2cc(-c3ccccc3C)[nH]n2)c(O)c1", "fold induction over control": 15.7}
{"smiles": "Cc1nc(N2CCCCC2)c2c(-c3cccs3)csc2n1", "fold induction over control": 1.02}
{"smiles": "Cc1ccc(C(=O)Oc2oc(-c3ccco3)nc2C=Nc2ccc(Cl)cc2)cc1", "fold induction over control": 13.7}
{"smiles": "O=c1[nH]c(-c2ccco2)nc2sc3c(c12)CCCC3", "fold induction over control": 12.5}
{"smiles": "c1ccc(-c2ccc(-c3nc(-c4cccnc4)no3)cc2)cc1", "fold induction over control": 9.39}
{"smiles": "CC(=O)Nc1ccc2oc(-c3ccccc3)nc2c1", "fold induction over control": 13.2}
{"smiles": "C=CCSC(=C(C#N)C#N)c1cc2c([nH]1)CCCC2", "fold induction over control": 4.8}
{"smiles": "Cc1ccc(-n2c(C)cc(C(=O)CSc3nncs3)c2C)cc1", "fold induction over control": 8.62}
{"smiles": "Cc1ccc(C(=O)/C=C/c2cn(CN3CCN(C)CC3)c3ccccc23)cc1", "fold induction over control": 10.2}
{"smiles": "OCCC1CN(Cc2ccc3nsnc3c2)CCN1C1CCCC1", "note": "(stereo not given)", "fold induction over control": 1.05}
{"smiles": "C/C(=N\\O)c1sc(-c2ccccc2)nc1C", "fold induction over control": 11.8}
{"smiles": "C/C(=N\\OC(=O)NC(C)C)c1sc(-c2ccc(Cl)cc2)nc1C", "fold induction over control": 2.38}
{"smiles": "Cc1ccc(Nc2nc3ccccc3[nH]2)nc1", "fold induction over control": 7.12}
{"smiles": "Cc1ccc2c(c1)C(=NC1CCCCC1)c1cc3ccccc3nc1-2", "fold induction over control": "10.2 [at 15 µM]"}
{"smiles": "CCOC(=O)c1cc(C(=O)Nc2cccc(C)c2)nn1C", "fold induction over control": 13.1}
{"smiles": "Cc1ccccc1C(=O)Nc1cccc(NC(=O)Cn2cnc3c(=O)n(C)c(=O)n(C)c32)c1", "fold induction over control": 1.64}
{"smiles": "CCc1ccc(NC(=O)c2onc(C)c2Cl)cc1", "fold induction over control": 11.8}
{"smiles": "Cc1ccc(/C(N)=N/OC(=O)c2ccc(F)cc2)cc1", "fold induction over control": 5.54}
{"smiles": "COc1ccccc1C(=O)O/N=C(\\N)c1ccc(Cl)cc1", "fold induction over control": 7.26}
{"smiles": "N/C(=N\\OC(=O)c1ccccc1Cl)c1cccnc1", "fold induction over control": 8.85}
{"smiles": "N/C(=N\\OC(=O)c1ccc(Br)cc1)c1ccccc1", "fold induction over control": 6.72}
{"smiles": "Cc1cc(/C=N/NC(N)=S)c(C)n1-c1ccc(Cl)c(Cl)c1", "fold induction over control": 4.51}
{"smiles": "COc1cccc(C(=O)Nc2ccc(C3CC3(Cl)Cl)cc2)c1", "note": "(stereo not given)", "fold induction over control": 7.84}
{"smiles": "Cc1onc(-c2c(F)cccc2Cl)c1C(=O)OCn1nnc2ccccc2c1=O", "fold induction over control": 1.99}
{"smiles": "COc1c(Cl)cc(Cl)cc1/C=C/C(=O)c1ccc(NC(=O)c2cccs2)cc1", "fold induction over control": "15.2 [at 15 µM]"}
{"smiles": "Cc1ccc(Nc2n[nH]c(C)c2[N+](=O)[O-])cc1C", "fold induction over control": 12.6}
{"smiles": "Oc1cccc2ccc(/C=C/c3c(F)cccc3Cl)nc12", "fold induction over control": 8.92}
{"smiles": "COc1cc(NC(=O)CSc2nc3ccccc3cc2C)c(C(=O)O)cc1OC", "fold induction over control": 1.1}
{"smiles": "O=C(CCc1nnc(CCCc2ccccc2)o1)NC(C1CC1)C1CC1", "fold induction over control": 8.51}
{"smiles": "N/C(=N\\OC(=O)Cc1cccc2ccccc12)c1ccccn1", "fold induction over control": 3.49}
{"smiles": "N/C(=N\\OC(=O)COc1cc(Cl)c(Cl)cc1Cl)c1ccccn1", "fold induction over control": 12.6}
{"smiles": "N#Cc1cc2ccccc2nc1SCc1ccccn1", "fold induction over control": 9.71}
{"smiles": "Fc1ccc(-n2nnc(-c3cccnc3Cl)n2)cc1", "fold induction over control": 12.6}
{"smiles": "Clc1ncccc1-c1nnn(-c2ccccc2)n1", "fold induction over control": 11.5}
{"smiles": "Cc1csc(NC(=O)NC2(C(F)(F)F)Oc3ccccc3O2)n1", "fold induction over control": 3.83}
{"smiles": "CC(C)c1ccc(NC(=O)c2csnn2)cc1", "fold induction over control": 12.2}
{"smiles": "CC(=O)Nc1ccc(N=Nc2ccc(O)cc2)cc1", "fold induction over control": 14.6}
{"smiles": "Cc1ccc(NC(=O)Nc2ccc3c(c2)nc(C)n3C)cc1", "fold induction over control": 11.6}
{"smiles": "COc1ccc(NC(=O)c2noc3c2CCCCC3)cc1", "fold induction over control": 11.6}
{"smiles": "CS(=O)(=O)c1ccc(C(=O)OCc2nnc(-c3ccc(Cl)cc3)o2)cc1[N+](=O)[O-]", "fold induction over control": 1.33}
{"smiles": "COc1ccc(/C=C/C(=O)c2ccccc2)c(OC)c1", "fold induction over control": 15.5}
{"smiles": "Cc1nn(C)cc1/C=C/C(=O)c1cccs1", "fold induction over control": 12.8}
{"smiles": "CNc1oc(/C=C/c2ccccc2)nc1C#N", "fold induction over control": 8.72}
{"smiles": "C(=C\\c1nc(-c2ccccc2)no1)/c1ccccc1", "fold induction over control": 14.1}
{"smiles": "CCc1ccc(-c2nn(-c3ccccc3)cc2CSC(=N)N)cc1", "fold induction over control": "5.16 [at 7.5 µM]"}
{"smiles": "O=C(Nc1ccc2c(c1)OCCO2)c1cccs1", "fold induction over control": 9.77}
{"smiles": "Cc1ccccc1-c1noc(-c2ccccc2F)n1", "fold induction over control": 12.3}
{"smiles": "Cc1cccc(-c2noc(-c3ccc(Cl)cc3[N+](=O)[O-])n2)c1", "fold induction over control": 13.6}
{"smiles": "COc1ccc(-c2cc(=O)c3cc(C)ccc3[nH]2)cc1", "fold induction over control": 7.13}
{"smiles": "CCOC(=O)c1sc(-c2ccc(OC)cc2)cc1N", "fold induction over control": 15.4}
{"smiles": "N#CC(=C1CCCC1)c1nc(-c2ccccc2)cs1", "fold induction over control": 9.56}
{"smiles": "Nc1nc(-c2ccc3c(c2)CCCC3)cs1", "fold induction over control": 13.8}
{"smiles": "O=c1oc2cc(Br)ccc2n1CSC1=NCCS1", "fold induction over control": 9.98}
{"smiles": "CCCCOC(=O)Nc1ccc2c(C)cc(=O)oc2c1", "fold induction over control": 9.2}
{"smiles": "O=C(Nc1ccc(Cl)cc1)c1ccc(Br)cc1F", "fold induction over control": 12.2}
{"smiles": "Cc1ccc(C(=O)Nc2ccc3c(c2)nc2n3CCSC2)cc1", "fold induction over control": 10.4}
{"smiles": "CN1C(=O)/C(=C\\C=C2/CCCN2C)N(C)C1=S", "fold induction over control": 2.4}
{"smiles": "Nc1nonc1-c1noc(COc2ccccc2Cl)n1", "fold induction over control": 15.9}
{"smiles": "COc1ccc(C(=O)NNC(=S)Nc2ccccc2)cc1", "fold induction over control": 10.9}
{"smiles": "Cc1cccc(Nc2nc3c(s2)CCCC3)c1", "fold induction over control": 11.4}
{"smiles": "Oc1ccccc1CNc1ccc(Br)cn1", "fold induction over control": 6.26}
{"smiles": "COc1ccccc1CNc1ccc(CNc2ncn[nH]2)cc1", "fold induction over control": 1.24}
{"smiles": "O=C(NCCCN1CCOCC1)c1cc(-c2cccs2)on1", "fold induction over control": 8.03}
{"smiles": "O=C(NCCCn1ccnc1)c1cc(-c2ccccc2)on1", "fold induction over control": 12.3}
{"smiles": "Cc1csc2nc(CSc3ccc(Cl)cc3)cn12", "fold induction over control": 10.2}
{"smiles": "O=C(Cc1cn2ccsc2n1)OCc1ccccc1", "fold induction over control": 2.43}
{"smiles": "CCOc1cccc2cc(-c3csc(NC(=O)CCC(=O)NCCCN4CCC(C)CC4)n3)c(=O)oc12", "fold induction over control": 13.6}
{"smiles": "Cc1ccc(Nc2ncnc3c2oc2ccccc23)cc1", "fold induction over control": 8.79}
